ST2 inh: inhibitors of human ST2 (IL1RL1) binding to IL-33; actives 2.3% (n = 78,000); inhibition, % for hits at 17 µM; AlphaLISA ST2-Fc/biotin-IL-33 interaction, 1 h; Q01638; AID 1259354; in the data active = inhibition above about 30%
Target sequence (Q01638 whole entry, looked up): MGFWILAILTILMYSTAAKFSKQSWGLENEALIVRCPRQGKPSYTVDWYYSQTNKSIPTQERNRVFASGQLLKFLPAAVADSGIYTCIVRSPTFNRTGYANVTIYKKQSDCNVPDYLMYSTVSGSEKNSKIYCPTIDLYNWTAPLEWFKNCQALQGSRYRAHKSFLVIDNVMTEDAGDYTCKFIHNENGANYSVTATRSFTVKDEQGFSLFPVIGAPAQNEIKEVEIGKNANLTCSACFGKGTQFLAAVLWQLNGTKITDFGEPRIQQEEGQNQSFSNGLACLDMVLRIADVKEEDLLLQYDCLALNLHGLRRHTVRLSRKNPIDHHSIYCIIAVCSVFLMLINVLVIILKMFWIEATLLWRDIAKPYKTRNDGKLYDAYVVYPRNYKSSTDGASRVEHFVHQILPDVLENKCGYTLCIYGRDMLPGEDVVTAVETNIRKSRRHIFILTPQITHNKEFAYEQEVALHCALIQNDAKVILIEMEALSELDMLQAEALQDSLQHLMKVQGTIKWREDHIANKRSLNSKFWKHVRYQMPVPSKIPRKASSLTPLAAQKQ
Numbers stand for hits; – = inactive; ! = not active in a repeat. This excerpt belongs to a sample that is enriched for hits.

SMILES	ST2 inh
CC(=O)Nc1ccc(CN2C[C@H](O)C[C@H]2c2nc(CS(=O)(=O)c3ccc(F)cc3)no2)cc1	74%
CCN(CC)C(=O)c1ccc(I)cc1	–
O=C1N(CN2CCN(c3ccccc3F)CC2)c2ccccc2C12OCCO2	–
CCOc1ccccc1C1C2=C(CC(C)(C)CC2=O)Nc2ccccc2N1C(C)=O (stereo not given)	–
COC(=O)[C@H](NC(=O)[C@@]1(O)C[C@@H](O)[C@H](O)[C@@H](NS(=O)(=O)c2cccc(C(F)(F)F)c2)C1)C(C)C	–
COc1ccccc1N1CCN(C(=O)CCCC(=O)O)CC1	–
Cc1c(Cl)cccc1N=Cc1nc(-c2ccccc2)oc1O	–
Cc1ncnc(N2CCC(N3CCCC(C(=O)N4CCCC4)C3)CC2)c1C (stereo not given)	–
CNC(=O)N1C(=O)C(=O)c2ccccc21	–
CCOC(=O)C1=C(C)NC2=C(C(=O)CCC2)C1c1ccc(OCC)c(OC)c1 (stereo not given)	–
CCCn1cc(C(=O)N2CCNCC2C(=O)N2CCOCC2)c(C)n1 (stereo not given)	–
Cc1ccc(NC2=C(NCCO)C(=O)c3ccccc3C2=O)cc1	51%
COc1ccc(C(=O)Nc2ccccc2F)cc1S(=O)(=O)N1CCOCC1	–
COc1cc(C2C3=C(CC(C)(C)CC3=O)OC3=C2C(=O)CC(C)(C)C3)ccc1OC(C)=O	–
CCOC(=O)c1cccnc1-c1ccc(-c2ccn[nH]2)cc1	–
CCOc1ccc(S(=O)(=O)Nc2cc(Cl)ccc2OC)c2cccnc12	–
C#CCOc1cc(Br)c(/C=C2/NC(=O)NC2=O)cc1OCC	–
NC(=O)C1COc2ccccc2O1 (stereo not given)	–
CCOc1ccc(-c2nc3s/c(=C\C=C\c4ccccc4OC)c(=O)n3n2)cc1	–
COc1cc(C(=O)NC(C)C(c2cccs2)N2CCN(C)CC2)cc(OC)c1OC (stereo not given)	–
O=C1CC(Sc2ccccn2)C(=O)N1c1ccc(Br)cc1 (stereo not given)	40%
CCOC(=O)C1C(=O)C=C(c2cccc(OC)c2)CC1c1ccc(OC)c(OC)c1 (stereo not given)	–
c1cc2c(-c3ccc(NC4CCCC4)nn3)cc(NC3CCNCC3)nc2[nH]1	40.0%
CCC1CN(C(=O)C2(COC)CCC2)CCC(=O)N1Cc1ccccc1 (stereo not given)	–
COc1ccc(/C=C(\C#N)c2nc3ccc(C)cc3[nH]2)cc1O	46%
SMILES	ST2 inh
Cc1cc(N2CCN(c3cc(N4CCN(CCO)CC4)ccc3[N+](=O)[O-])CC2)c2ccccc2n1	–
O=C(Nc1nccs1)c1cc(NC(=O)c2cccs2)cc(NC(=O)c2cccs2)c1	–
Cn1c(=O)c2c(nc(NCc3cccnc3)n2Cc2cccc3ccccc23)n(C)c1=O	30%
CCOC(=O)c1c(NC(=O)c2cc(C3CC3)on2)sc(C)c1C	–
O=[N+]([O-])c1cccc(CN2CCC(N3CCCCCC3)CC2)c1	–
COc1ccc(C2SCCN2S(=O)(=O)c2cccc(C)c2)cc1[N+](=O)[O-] (stereo not given)	31%
O=C(CN1C(=O)S/C(=C\c2ccccc2)C1=O)Nc1nccs1	–
COc1ccc(C(C[N+](=O)[O-])Sc2ccccc2N)cc1 (stereo not given)	32%!
CC1=C(C(=O)Nc2ccc(C)cn2)C(c2cccc(Cl)c2Cl)C2=C(CC(C)(C)CC2=O)N1 (stereo not given)	–
Cc1ccc(S(=O)(=O)Nc2ccc3nc(-c4ccco4)[nH]c3c2)cc1	–
CCC1CCCCN1CCCNC(=O)C1CCN(S(=O)(=O)N2CCCCC2)CC1 (stereo not given)	–
COc1ccc(-n2nc3cc(C)c(NC(=O)c4ccc(Cl)c([N+](=O)[O-])c4)cc3n2)cc1	–
COc1ccc(-c2c3c(=O)n(C)c(=O)n(C)c3c3cccnn23)cc1	–
CC1(C)OC2c3ccccc3OC3(C)CCC1CC23 (stereo not given)	–
COc1cccc(/C=C2/C(=O)NN(c3ccc(C)c(Cl)c3)C2=O)c1	–
Cc1ccc(C)c(OCC(=O)Nc2ccc(S(N)(=O)=O)cc2)c1C	–
CC1=C(C(N)=O)C(c2cccc(OCc3ccccc3)c2)n2ncnc2N1 (stereo not given)	–
CCOc1ccccc1/C=C1\N=C(c2ccc(Cl)cc2)OC1=O	–
O=C1N/C(=C\c2ccc(Cl)cc2)C(=O)N1Cc1ccc(Cl)cc1	–
NC1(C(=O)O)CCN(Cc2cccc(Cn3cccn3)c2)C1 (stereo not given)	–
O=[N+]([O-])c1ccc(-n2ccc3ccccc32)cc1	32.0%
CCOc1cc(/C=C2/SC(=O)NC2=O)ccc1OCc1ccccc1	–
Cc1cc(C)cc(N2CCN(C(=O)C3CCC(=O)N(C4CCCC4)C3)CC2=O)c1 (stereo not given)	–
CN(C)c1nc2c(c(NCCCCc3ccccn3)n1)CCNC2	–
CCNc1ccc(Cl)cc1[N+](=O)[O-]	31%
SMILES	ST2 inh
CC1(C)CC(=O)C2=C(C1)Nc1nc(SCc3ccccc3F)nn1C2c1ccc([N+](=O)[O-])cc1 (stereo not given)	–
COCc1c(C(=O)NCc2ccc3c(c2)CCCN3C)cnn1-c1ncc(C)c(-c2cccs2)n1	39.0%
O=c1[nH]c(CN2CCOCC2)nc2c1C1(CCCC1)Cc1ccccc1-2	–
CCOc1ccc(OCCOCCN2CCN(C)CC2)cc1	–
Cc1ccc(S(=O)(=O)N2CCN(c3ccccc3)CC2)cc1[N+](=O)[O-]	40%
O=[N+]([O-])c1cccnc1NCc1ccccc1	39.0%
O=C(Nc1ccc(=O)n2c1[C@@H]1C[C@@H](CN(C(=O)Nc3ccc(F)cc3)C1)C2)NC1CCCCC1	–
COc1ccc(C(=O)N[C@H]2CO[C@H]3[C@@H]2OC[C@@H]3Nc2nccc(-c3cccc(F)c3)n2)cc1	–
Cc1ccn2cc(-c3ccc(Cl)cc3)nc2c1	–
N#Cc1c(N)nc2c(c1-c1ccccc1Cl)CCCCC2	–
Cc1cc(C)n(-c2ccc3cccc([N+](=O)[O-])c3n2)n1	–
O=C1C=CC(=NS(=O)(=O)c2ccccc2)C=C1Br	31%
COc1ccc(NC(=O)c2ccc(-c3ccccc3)cc2)c([N+](=O)[O-])c1	–
CC1(C)CC(=O)C2=C(C1)c1c(ccc3ccccc13)NC2c1ccccn1 (stereo not given)	–
CCOc1ccc(C2=C/C(=C\c3cccs3)C(=O)O2)cc1	31%
Cc1cccc(N=C2NC(=O)/C(=C\c3ccco3)S2)c1	31%
COC(=O)c1cccc(CN2C(=O)SC(Nc3ccc(Cl)cc3)C2=O)c1 (stereo not given)	–
Cc1ccc(C2=N/C(=C\c3ccc([N+](=O)[O-])cc3)C(=O)O2)cc1[N+](=O)[O-]	–
Cc1ccc(-c2csc(NC(=O)c3ccc(S(=O)(=O)N4CCc5ccccc54)cc3)n2)o1	39%
COc1ccc(C2=NN(S(=O)(=O)c3ccccc3)C(c3ccc(C)cc3)C2)cc1OC (stereo not given)	–
CN(CC(=O)N1CCN(c2ccc(F)cc2)CC1)S(=O)(=O)c1ccc2c(c1)CCC(=O)N2	–
O=c1cc(-c2ccc(O)cc2)oc2c([C@@H]3O[C@H](CO)[C@@H](O[C@@H]4O[C@H](CO)[C@@H](O)[C@H](O)[C@H]4O)[C@H](O)[C@H]3O)c(O)cc(O)c12	50%
COc1ccc(/C=C2/SC(=O)N(CCC(=O)Nc3ccccc3Br)C2=O)cc1	–
O=C(Cn1c2ccccc2c(=O)c2ccccc21)Nc1ccccc1Br	–
CC(C)Cc1nc(CN(C)Cc2ncc[nH]2)no1	–
Cc1ccoc1C(=O)N1CCC2(CCCN(CCc3ccccc3)C2)C1 (stereo not given)	–
CCc1nc2c(N3C[C@H]4CC=CC[C@H]4C3)ncnc2o1	–
O=[N+]([O-])c1cc2c(cc1CN1CCN(c3ccc(F)cc3)CC1)OCO2	36%
O=C(Nc1nc(-c2ccccn2)cs1)c1ccc(S(=O)(=O)N2CCOCC2)cc1	–
O=C(CSc1nc2ccccc2s1)Nc1ccccc1Cl	–

Source: PubChem BioAssay (Paczesny and Yang Labs, IUPUI and University of Michigan)
